Drawing on PubChem BioAssay (NCI), this text covers growth for eight molecules.

What all share (test): NCI-60 one-dose screen, 48 h (100 = growth as untreated, 0 = no growth, -100 = all killed)
The subject of assay [1] is HCT-15 colon. Conditions: 10 µM unless noted.
In assay [2] the test system is HT29 colon. The conditions noted are these: 10 µM unless noted.
Assay [3] deals with SNB-75 CNS. Conditions: 10 µM unless noted.
Assay [4] has as its system SNB-19 CNS. Conditions: 10 µM unless noted.
Assay [5] deals with U251 CNS. Conditions: 10 µM unless noted.
In assay [6] the test system is PC-3 prostate. The conditions noted are these: 10 µM unless noted.
In assay [7] the test system is SK-MEL-5 melanoma. The conditions noted are these: 10 µM unless noted.
In assay [8] the test system is UACC-62 melanoma. Conditions: 10 µM unless noted.
Assay [9] has as its system LOX IMVI melanoma. Conditions: 10 µM unless noted.
The test system of assay [10] is SK-MEL-28 melanoma. The conditions noted are these: 10 µM unless noted.
In assay [11] the test system is SK-MEL-2 melanoma. The conditions noted are these: 10 µM unless noted.
Assay [12] deals with SN12C renal. The conditions noted are these: 10 µM unless noted.
Assay [13] deals with TK-10 renal. Conditions: 10 µM unless noted.
For assay [14], the system named is ACHN renal. The conditions noted are these: 10 µM unless noted.
For assay [15], the system named is A498 renal. Conditions: 10 µM unless noted.
Assay [16] has as its system CCRF-CEM leukemia. The conditions noted are these: 10 µM.
For assay [17], the system named is MOLT-4 leukemia. Conditions: 10 µM unless noted.
The subject of assay [18] is UO-31 renal. The conditions noted are these: 10 µM unless noted.
In assay [19] the test system is CAKI-1 renal. Conditions: 10 µM unless noted.
The subject of assay [20] is EKVX NSCLC. The conditions noted are these: 10 µM.

About 83,000 compounds went through this panel and 20% of them were active in at least one assay; those are over-represented in the sample as a whole.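 Activity criterion: percent growth below 10, measured after cells in 96-well plates were exposed to a single compound concentration for 48 hours.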 Values without a mark were called inactive. Active and inactive are the calls of the source.

Regarding `COC(=O)c1cc(Nc2ccc(O)c3c2C(=O)c2c([N+](=O)[O-])ccc(O)c2C3=O)cc(C(=O)OC)c1`, the growth in assay [1] is 16.3%; in [2], 36.5%; in assay [3], 59.1%; in assay [4] it was 76.9%; in assay [5] it was 74.8%; in assay [6], 70.9%. Besides, the growth was -49% (active) in assay [7]; 48.8% in assay [8]; 59.5% in assay [9]; 30.8% in [10]; 10.6% in assay [11]; 70.5% in [12]. Also, the growth in assay [13] was 60.4%; in [14] it was 90.5%; in [15], 93.8%; in [16] it was 23%; in [17], 25.5%.
As for `Clc1ccc(I)c2ccccc12`, the growth in assay [1] was 96.4%; in [2] it was 111%; in [3] it was 96.5%; in [4] it was 110%; in assay [5], 96.3%; in assay [6] it was 102%. Moreover, the growth in assay [7] was 109%; in assay [8] it was 111%; in assay [9] it was 59.4%; in assay [10] it was 114%; in assay [12], 111%; in assay [18], 82.6%. The growth in [13] is 92.6%; in assay [14], 103%; in assay [19], 95.6%; in assay [15], 117%; in [17], 98.9%.
For the molecule `CC(CCN1CCN(CCC(C)CC(C)(C)C)C1CC(C)CC(C)(C)C)CC(C)(C)C` (centres undefined), the growth in assay [1] is 87.5%; in assay [2] it was 39.4%; in assay [3], 80.7%; in assay [4], 102%; in assay [5], 91.6%; in assay [6], 56.7%. The growth was 108% in assay [7]; 103% in [8]; 81.8% in assay [9]; 105% in [10]; 82.6% in [20]; 91.2% in assay [12]. Further, the growth was 66.2% in assay [18]; 85.2% in [13]; 90.4% in assay [14]; 96.4% in assay [19]; 112% in assay [15]; 83.1% in [16]. The growth in assay [17] is 88.7%.
Consider `C/C(=N\Nc1cccc(Cl)n1)c1ccccn1`, for which the growth in assay [1] was 23.5%; in [2] it was 26.2%; in assay [3] it was 36.6%; in assay [4] it was 23.1%; in assay [5], 14.5%; in assay [6], 29.3%. Further, the growth in assay [8] was -24.1% (active); in assay [9] it was 0.322% (active); in assay [10], 14.2%; in assay [11] it was 21%; in assay [20], 5.56% (active); in assay [12] it was 13.6%. Also, the growth in assay [18] is -1.99% (active); in [13] it was 22.7%; in [14], 6.24% (active); in [19], 12.7%; in assay [15] it was -1.3% (active); in assay [16] it was 6.2% (active). Moreover, the growth in assay [17] is 4.01% (active).
Take `CC(=O)Nc1nc(C)c(C(=O)N/N=C/N2CCCCC2)s1`: the growth is 111% in assay [1]; 109% in assay [2]; 81.6% in [3]; 103% in assay [4]; 105% in assay [5]; 113% in [7]. In addition, the growth was 107% in [8]; 103% in [9]; 114% in assay [10]; 15.3% in assay [11]; 112% in assay [20]; 106% in [12]. Moreover, the growth was 98.7% in assay [18]; 144% in [13]; 116% in assay [14]; 132% in [19]; 119% in [15]; 94.6% in assay [16]. Further, the growth in [17] is 130%.
In the case of `Oc1ccccc1/C=N/N=C\c1ccccc1Cl`, the growth was 95.5% in assay [1]; 97.5% in assay [2]; 86.7% in assay [3]; 91.5% in [4]; 93.4% in [5]; 88.1% in [6]. The growth in assay [8] was 92.1%; in assay [9] it was 86.2%; in assay [10] it was 105%; in [11], 102%; in assay [20], 75.9%; in assay [12] it was 92.6%. In addition, the growth in assay [18] is 40.5%; in [13], 132%; in assay [14], 95.8%; in assay [19], 86.8%; in [15], 141%; in assay [16], 1.42% (active). Further, the growth in [17] was 61.3%.
With `COc1ccc(C2CC(=O)c3c(O)cc(OC4OC(COC5OC(C)C(O)C(O)C5O)C(O)C(O)C4O)cc3O2)cc1O` (centres undefined), the growth in [1] is 101%; in [2], 102%; in assay [3], 82.1%; in assay [4], 110%; in [5], 104%; in assay [7] it was 104%. Moreover, the growth was 111% in assay [8]; 107% in [9]; 124% in [10]; -1.88% (active) in [11]; 100% in [20]; 108% in assay [12]. Also, the growth is 95.3% in assay [18]; 110% in [13]; 117% in assay [14]; 105% in assay [19]; 132% in assay [15]; 106% in assay [16]. For the same molecule, the growth in [17] was 113%.
As for `COC(=O)C(N)CC(C)C` (centres undefined), the growth in assay [1] was 103%; in assay [2], 102%; in assay [3], 93.9%; in assay [4], 100%; in [5], 98%; in assay [6] it was 97.9%. Further, the growth in [9] is 95.8%; in assay [11], 101%; in assay [12], 17.6%; in assay [18], 90.5%; in [13], 90.6%; in [14], 97.4%. Moreover, the growth in assay [19] is 99.7%; in assay [15], 105%; in assay [17], 91.9%.
